Assay results reported in PubChem BioAssay (EPA / NIEHS).
Results filed as inconclusive are left out. The source made the active and inactive calls. How the source made its calls, unless noted: active means hit-call score of the fitted dose curve at least 0.9, where 1 is the maximum; inconclusive means response in the unintended direction; inactive means score below 0.9.

Columns and labels:
[1] = target: Thyroid hormone receptor alpha (Rattus norvegicus) + Thyroid hormone receptor beta (Rattus norvegicus) (UniProt P18113+P63059); experiment: TOX21_TR_LUC_GH3_Agonist_Followup: Tox21 GH3 Thyroid Hormone Receptor Agonism Luciferase Follow-Up Assay (AID 2283939)
Chain of Thyroid hormone receptor alpha (Rattus norvegicus) + Thyroid hormone receptor beta (Rattus norvegicus) (P63059 whole entry, looked up): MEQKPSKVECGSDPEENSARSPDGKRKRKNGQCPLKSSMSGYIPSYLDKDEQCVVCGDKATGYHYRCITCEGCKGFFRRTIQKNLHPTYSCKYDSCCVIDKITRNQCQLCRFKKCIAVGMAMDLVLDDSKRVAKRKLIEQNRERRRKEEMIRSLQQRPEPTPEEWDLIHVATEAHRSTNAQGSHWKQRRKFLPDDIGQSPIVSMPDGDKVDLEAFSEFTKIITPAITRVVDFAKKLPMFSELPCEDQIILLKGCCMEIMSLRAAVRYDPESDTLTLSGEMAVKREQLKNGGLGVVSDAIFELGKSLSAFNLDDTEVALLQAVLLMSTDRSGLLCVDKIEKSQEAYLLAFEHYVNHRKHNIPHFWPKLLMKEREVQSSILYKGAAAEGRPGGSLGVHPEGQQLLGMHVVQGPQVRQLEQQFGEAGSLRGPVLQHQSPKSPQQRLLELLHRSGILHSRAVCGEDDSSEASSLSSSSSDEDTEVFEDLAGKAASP
Chain of Thyroid hormone receptor alpha (Rattus norvegicus) + Thyroid hormone receptor beta (Rattus norvegicus) (P18113 whole entry, looked up): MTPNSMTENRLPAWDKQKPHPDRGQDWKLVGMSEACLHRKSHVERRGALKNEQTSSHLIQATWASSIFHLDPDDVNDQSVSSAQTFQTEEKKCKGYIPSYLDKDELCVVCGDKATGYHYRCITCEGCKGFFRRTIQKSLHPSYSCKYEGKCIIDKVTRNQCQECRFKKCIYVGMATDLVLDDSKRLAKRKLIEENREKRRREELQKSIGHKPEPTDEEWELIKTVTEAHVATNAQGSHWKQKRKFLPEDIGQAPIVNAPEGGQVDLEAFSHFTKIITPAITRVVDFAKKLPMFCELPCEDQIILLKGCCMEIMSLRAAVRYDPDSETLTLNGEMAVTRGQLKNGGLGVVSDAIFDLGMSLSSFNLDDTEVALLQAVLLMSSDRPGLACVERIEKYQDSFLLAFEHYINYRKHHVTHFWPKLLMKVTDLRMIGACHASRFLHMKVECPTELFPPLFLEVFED
Outline: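 Rat GH3 cells (1,500/well) in serum-free assay medium, treated with 15-point series, 92 uM to 5 nM final, for 24 h at 37C. Luciferase via ONE-Glo luminescence; gain of signal fitted against DMSO, T3 positive control.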

THRA (gene 7067) = THRA (gene 7067) (UniProt P10827); experiment: TOX21_TRA_COA_Agonist_Followup_ratio: Tox21 Thyroid Hormone Receptor alpha Agonism through Coactivator Recruitment Follow-Up Assay, Ratio (AID 2283948; active means hit-call score of the fitted dose curve at least 0.9, where 1 is the maximum; inactive means score below 0.9)
Chain of THRA (gene 7067) (P10827 whole entry, looked up, the tested form may be a part): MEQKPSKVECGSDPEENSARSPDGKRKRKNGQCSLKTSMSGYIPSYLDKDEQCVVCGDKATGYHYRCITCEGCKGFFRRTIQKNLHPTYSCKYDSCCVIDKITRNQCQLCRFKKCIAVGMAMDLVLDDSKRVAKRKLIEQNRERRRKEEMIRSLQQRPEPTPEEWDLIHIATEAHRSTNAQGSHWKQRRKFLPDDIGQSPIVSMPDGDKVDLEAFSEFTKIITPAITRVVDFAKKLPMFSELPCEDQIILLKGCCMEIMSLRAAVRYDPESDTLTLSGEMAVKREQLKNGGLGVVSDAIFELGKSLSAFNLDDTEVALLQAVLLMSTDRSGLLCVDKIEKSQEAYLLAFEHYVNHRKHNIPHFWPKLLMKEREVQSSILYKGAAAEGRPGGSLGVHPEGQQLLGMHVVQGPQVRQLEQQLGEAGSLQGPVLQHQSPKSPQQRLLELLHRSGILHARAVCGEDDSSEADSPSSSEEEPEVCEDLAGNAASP
Outline: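 Cell-free TR-FRET: GST-tagged TRα LBD (2.5 nM) with 0.10% BSA and compound, then fluorescein-SRC-2 peptide (200 nM) and Tb-anti-GST antibody (2 nM). Readout 520:495 nm ratio (ex 340 nm), normalized to DMSO (0%) and T3 (100%).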

THRB (gene 7068) [2] = target: THRB (gene 7068) (UniProt P10828); experiment: TOX21_TRB_BLA_Agonist_Followup_ratio: Tox21 Thyroid Hormone Receptor beta Agonism Beta-lactamase (BLA) Follow-Up Assay, Ratio (AID 2283954)
Chain of THRB (gene 7068) (P10828 whole entry, looked up, the tested form may be a part): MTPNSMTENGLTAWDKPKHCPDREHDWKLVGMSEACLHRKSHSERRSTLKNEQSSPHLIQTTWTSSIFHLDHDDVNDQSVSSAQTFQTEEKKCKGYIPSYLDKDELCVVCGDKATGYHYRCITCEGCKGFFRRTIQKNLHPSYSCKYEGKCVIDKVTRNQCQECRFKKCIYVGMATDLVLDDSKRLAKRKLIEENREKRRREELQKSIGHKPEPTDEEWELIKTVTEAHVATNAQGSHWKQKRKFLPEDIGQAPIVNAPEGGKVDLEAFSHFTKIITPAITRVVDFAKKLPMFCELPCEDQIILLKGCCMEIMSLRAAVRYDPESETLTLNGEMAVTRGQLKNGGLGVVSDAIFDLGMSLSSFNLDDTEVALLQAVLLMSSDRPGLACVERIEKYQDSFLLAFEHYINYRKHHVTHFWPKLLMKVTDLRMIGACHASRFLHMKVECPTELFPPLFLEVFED
Outline: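 Human TRβ LBD–GAL4 DBD fusion in GeneBLAzer UAS-bla HEK293T cells; 11 concentrations in triplicate, 18 h at 37°C/5% CO2, T3 as agonist control. CCF4-AM substrate 2 h at room temperature; 460:530 nm ratio fitted for gain of signal versus DMSO.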

THRB (gene 7068) [3] = target: THRB (gene 7068) (UniProt P10828); experiment: TOX21_TRB_COA_Agonist_Followup_ratio: Tox21 Thyroid Hormone Receptor beta Agonism through Coactivator Recruitment Follow-Up Assay, Ratio (AID 2283963; active means hit-call score of the fitted dose curve at least 0.9, where 1 is the maximum; inactive means score below 0.9)
Outline: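 Cell-free TR-FRET coactivator recruitment: GST-tagged TRβ LBD (5.0 nM) with 0.10% BSA incubated with compound, then fluorescein-SRC-2 peptide (200 nM) and Tb-anti-GST antibody (2 nM) added. 520:495 nm ratio normalized to DMSO (0%) and T3 (100%).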

[4] = target: Retinoic acid receptor RXR-alpha (Homo sapiens) (UniProt P19793); experiment: TOX21_TR_RXR_BLA_Agonist_Followup_ratio: Tox21 Thyroid Hormone Receptor beta Retinoid X Receptor alpha (RXRa) Agonism Beta-lactamase (BLA) Follow-Up Assay, Ratio (AID 2283968)
Chain of Retinoic acid receptor RXR-alpha (Homo sapiens) (P19793 whole entry, looked up): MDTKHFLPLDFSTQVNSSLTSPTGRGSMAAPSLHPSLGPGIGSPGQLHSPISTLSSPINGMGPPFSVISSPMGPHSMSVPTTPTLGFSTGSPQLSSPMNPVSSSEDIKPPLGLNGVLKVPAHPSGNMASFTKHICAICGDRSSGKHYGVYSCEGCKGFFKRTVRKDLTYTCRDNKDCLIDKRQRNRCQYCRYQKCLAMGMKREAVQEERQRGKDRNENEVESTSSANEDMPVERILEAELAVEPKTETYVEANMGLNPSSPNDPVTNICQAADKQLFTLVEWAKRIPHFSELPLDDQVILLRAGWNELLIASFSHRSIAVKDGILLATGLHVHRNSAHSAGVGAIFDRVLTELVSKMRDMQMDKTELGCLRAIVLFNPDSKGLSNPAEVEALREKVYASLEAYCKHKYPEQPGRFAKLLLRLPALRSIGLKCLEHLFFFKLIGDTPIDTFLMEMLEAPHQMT
Outline: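 RXRa-UAS-bla HEK293T cells, 5 h attachment at 37C/5% CO2, then 11 concentrations in triplicate for 16 h; 9-cis retinoic acid positive control. FRET-B/GCCF4-AM substrate 2 h at room temperature; 460:530 nm ratio, fitted for gain versus DMSO.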

[5] = TOX21_TR_RXR_BLA_Agonist_Followup_viability: Viability Assessment in the Tox21 Thyroid Hormone Receptor beta Retinoid X Receptor alpha (RXRa) Agonism Beta-lactamase (BLA) Follow-Up Assay (AID 2283970)
Outline: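 RXRa-UAS-bla HEK293T cells, 2,500/well in phenol red-free DMEM with 2% charcoal-stripped FBS, dosed for 16 h at 37C. Viability measured by CellTiter-Glo ATP luminescence; fitted bidirectionally against DMSO baseline, loss of signal indicating cytotoxicity.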

Measured: AC50

CC(C)(C)CC(C)(C)c1ccc(O)c(Cc2ccc(Cl)cc2Cl)c1
active: [1] 2.83 µM | THRA (gene 7067) 12.1 µM | THRB (gene 7068) [3] 12.2 µM
inactive: all other assays above
